According to PubChem BioAssay:
For some assays here: Potency and affinity values are given separately. The source made the active and inactive calls. Unless noted, how the calls were made is not given here.

How the values were obtained:
[1] = antimalarial activity against Dd2 strain (AID 2302;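 active means growth inhibition above 50% at the single 2 µM test dose, taken to imply half-maximal potency below 2 µM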;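 further: 0% = DMSO untreated growth and 100% = chloroquine plus artemisinin killed control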); conditions: P. falciparum Dd2 in RBCs, LDH growth readout, 72 h; at 2 µM; hits give high values
[2] = HepG2 cytotoxicity, primary screen, cytotoxicity control for P. falciparum antimalarial project, cell-based, ATP luminescence (AID 2303;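 active means inhibition above 50%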;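 further: 0% = DMSO wells and 100% = digitonin-killed cells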); conditions: HepG2 viability, 24-48 h, at 10 µM, hits give high values
[3] = target: L-lactate dehydrogenase (Plasmodium falciparum (isolate CDC / Honduras)) (UniProt Q27743); test: PfLDH activity inhibition – cell lysate, 3D7 strain, counter-screen for P. falciparum growth inhibition project (AID 2304);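 further: 0% = vehicle and 100% = reference inhibitor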; conditions: P. falciparum 3D7 crude extract, LDH APAD/NBT absorbance; at 2 µM; hits give high values
[4] = inhibition of 3D7 malaria parasite growth – strain 3D7 (AID 2306);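 further: 0% = DMSO wells and 100% = chloroquine plus artemisinin control wells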; conditions: P. falciparum 3D7 erythrocytic growth, LDH absorbance, 72 h; at 2 µM; hits give high values
[5] = target: Calcium-dependent protein kinase 1 (Plasmodium falciparum (isolate 3D7)) (UniProt P62344); test: PfCDPK1 kinase inhibitors, biochemical, TCAMS library (AID 1159585; cut-off not given, nearly all actives have IC50 up to about 0.98 µM;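 further: inhibitors leave more ATP so luminescence rises with inhibition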); conditions: recombinant PfCDPK1, Kinase-Glo ATP depletion luminescence
[6] = target: Plasmodium falciparum protein kinase 6 (PK6, PF3D7_1337100) (UniProt Q8IDW1); test: PfPK6 kinase inhibitors, biochemical, TCAMS library (AID 1159586); conditions: recombinant PfPK6, Kinase-Glo ATP depletion luminescence
[7] = target: Protein kinase 7 (PK7), Plasmodium falciparum 3D7 (PF3D7_0213400) (UniProt Q7YTF7); test: inhibition of Plasmodium PK7 catalytic activity – biochemical, TCAMS antimalarial set, Kinase-Glo luminescence (AID 1159587); conditions: recombinant PfPK7, Kinase-Glo ATP depletion luminescence
[8] = target: Calcium-dependent protein kinase 4 (Plasmodium falciparum (isolate 3D7)) (UniProt Q8IBS5); test: PfCDPK4 kinase inhibitors, biochemical, TCAMS library (AID 1159588; cut-off not given, nearly all actives have IC50 up to about 0.91 µM); conditions: recombinant PfCDPK4, Kinase-Glo ATP depletion luminescence
Calcium-dependent protein kinase 4 (Plasmodium falciparum (isolate 3D7)), sequence (Q8IBS5 whole entry, looked up): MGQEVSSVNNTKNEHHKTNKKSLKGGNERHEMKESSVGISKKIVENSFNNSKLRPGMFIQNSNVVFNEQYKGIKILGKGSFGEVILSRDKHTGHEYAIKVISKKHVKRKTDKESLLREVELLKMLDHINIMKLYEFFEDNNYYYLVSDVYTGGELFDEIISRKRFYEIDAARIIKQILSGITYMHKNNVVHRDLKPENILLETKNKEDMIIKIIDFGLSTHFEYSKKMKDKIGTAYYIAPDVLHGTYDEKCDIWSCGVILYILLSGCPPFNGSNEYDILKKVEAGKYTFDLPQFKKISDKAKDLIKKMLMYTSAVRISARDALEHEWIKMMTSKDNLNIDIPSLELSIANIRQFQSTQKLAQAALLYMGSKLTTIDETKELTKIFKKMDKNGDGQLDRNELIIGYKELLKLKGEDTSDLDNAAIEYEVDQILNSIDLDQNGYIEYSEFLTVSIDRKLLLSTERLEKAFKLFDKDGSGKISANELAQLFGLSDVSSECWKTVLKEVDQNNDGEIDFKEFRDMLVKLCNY

L-lactate dehydrogenase (Plasmodium falciparum (isolate CDC / Honduras)), sequence (Q27743 whole entry, looked up): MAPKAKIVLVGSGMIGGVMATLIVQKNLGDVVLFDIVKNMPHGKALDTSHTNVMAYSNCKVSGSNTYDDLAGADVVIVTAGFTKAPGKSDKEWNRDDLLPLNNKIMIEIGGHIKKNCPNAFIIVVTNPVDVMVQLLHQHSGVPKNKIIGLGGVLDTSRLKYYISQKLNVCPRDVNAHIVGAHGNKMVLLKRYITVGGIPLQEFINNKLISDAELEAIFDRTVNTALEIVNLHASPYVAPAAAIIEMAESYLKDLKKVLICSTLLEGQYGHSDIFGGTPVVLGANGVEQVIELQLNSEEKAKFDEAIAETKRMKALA
Calcium-dependent protein kinase 1 (Plasmodium falciparum (isolate 3D7)), sequence (P62344 whole entry, looked up): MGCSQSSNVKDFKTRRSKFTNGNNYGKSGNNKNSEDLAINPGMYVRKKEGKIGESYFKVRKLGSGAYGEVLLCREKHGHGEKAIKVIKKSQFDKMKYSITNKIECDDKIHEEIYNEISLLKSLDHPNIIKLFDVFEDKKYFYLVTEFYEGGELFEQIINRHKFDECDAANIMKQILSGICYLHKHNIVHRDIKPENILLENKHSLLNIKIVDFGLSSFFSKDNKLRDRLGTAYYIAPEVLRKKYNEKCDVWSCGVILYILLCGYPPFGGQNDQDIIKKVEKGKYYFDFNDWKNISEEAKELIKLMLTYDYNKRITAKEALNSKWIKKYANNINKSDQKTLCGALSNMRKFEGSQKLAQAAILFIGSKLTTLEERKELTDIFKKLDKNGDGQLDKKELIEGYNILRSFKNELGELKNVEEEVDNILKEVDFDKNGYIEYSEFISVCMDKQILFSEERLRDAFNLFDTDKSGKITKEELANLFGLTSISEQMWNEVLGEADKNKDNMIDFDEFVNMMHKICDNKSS
Plasmodium falciparum protein kinase 6 (PK6, PF3D7_1337100), sequence (Q8IDW1 1-305): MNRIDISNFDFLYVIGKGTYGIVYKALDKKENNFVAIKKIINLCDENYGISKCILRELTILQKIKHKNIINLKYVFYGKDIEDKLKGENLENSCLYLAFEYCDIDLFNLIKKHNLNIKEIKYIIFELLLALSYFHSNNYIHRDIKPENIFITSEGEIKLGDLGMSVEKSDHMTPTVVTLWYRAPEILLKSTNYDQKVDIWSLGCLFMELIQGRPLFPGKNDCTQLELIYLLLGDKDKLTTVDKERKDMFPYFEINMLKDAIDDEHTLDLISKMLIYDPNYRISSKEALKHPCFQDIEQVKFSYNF
Protein kinase 7 (PK7), Plasmodium falciparum 3D7 (PF3D7_0213400), sequence (Q7YTF7 1-343): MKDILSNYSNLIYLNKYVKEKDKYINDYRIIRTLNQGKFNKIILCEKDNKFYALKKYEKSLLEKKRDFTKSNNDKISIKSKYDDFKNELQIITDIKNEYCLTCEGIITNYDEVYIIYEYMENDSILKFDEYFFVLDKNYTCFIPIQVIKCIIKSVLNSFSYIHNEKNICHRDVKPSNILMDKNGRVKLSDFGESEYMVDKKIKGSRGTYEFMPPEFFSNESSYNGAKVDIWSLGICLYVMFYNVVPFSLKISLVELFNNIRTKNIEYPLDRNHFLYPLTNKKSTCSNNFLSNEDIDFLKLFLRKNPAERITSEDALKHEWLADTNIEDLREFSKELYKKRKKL

O=C(Nc1ccc(-c2nc3ccccc3[nH]2)cc1)c1cncc(Br)c1
inactive: growth inhibition [1] 49% | inhibition [2] 35% | inhibition [3] 1% | outcome [5] | outcome [6] | outcome [7] | outcome [8]
active: growth inhibition [4] 95%

COc1cccc(CN2CCCN(Cc3cccc(NC(=O)c4ccc(-c5ccccc5)cc4)c3)CC2)c1
inactive: growth inhibition [1] 8% | inhibition [2] 35% | inhibition [3] -1% | outcome [5] | outcome [6] | outcome [7] | outcome [8]
active: growth inhibition [4] 86%

COc1cccc(-c2ccc(C(=O)NCC3CCCN(Cc4cccc(C(F)(F)F)c4)C3)s2)c1 (stereo not given)
active: growth inhibition [4] 85%
inactive: growth inhibition [1] 18% | inhibition [2] 10% | inhibition [3] 0% | outcome [5] | outcome [6] | outcome [7] | outcome [8]

CCN1CCN(c2cc(C)c3cc(NC(=O)c4ccc([N+](=O)[O-])c(C)c4)ccc3n2)CC1
inactive: growth inhibition [1] 39% | inhibition [2] 8% | inhibition [3] -2% | outcome [5] | outcome [6] | outcome [7] | outcome [8]
active: growth inhibition [4] 92%

Cc1nnc(NC(=O)c2cn(-c3ccccc3)nc2-c2ccccc2C)o1
inactive: inhibition [2] 37% | inhibition [3] 1% | outcome [5] | outcome [6] | outcome [7] | outcome [8]
active: growth inhibition [1] 87% | growth inhibition [4] 93%

O=C(NC1CC1)c1ccc(N2CCC(c3ccccc3)CC2)nc1
active: growth inhibition [1] 92% | growth inhibition [4] 93%
inactive: inhibition [2] 16% | inhibition [3] 1% | outcome [5] | outcome [6] | outcome [7] | outcome [8]

Cc1[nH]c(C)c(-c2ccc(Cl)cc2Cl)c(=O)c1Br
active: growth inhibition [1] 57% | growth inhibition [4] 87%
inactive: inhibition [2] 3% | inhibition [3] -4% | outcome [5] | outcome [6] | outcome [7] | outcome [8]

Cc1ccc(C)c(NC(=O)NCCNc2ccnc(Nc3ccc(F)cc3)n2)c1
active: growth inhibition [4] 97%
inactive: growth inhibition [1] 5% | inhibition [2] 21% | inhibition [3] 6% | outcome [5] | outcome [6] | outcome [7] | outcome [8]

CCCN1CCN(Cc2ccc(-c3ccc(-c4nc5ccccc5[nH]4)s3)cc2)CC1
inactive: inhibition [2] 29% | inhibition [3] 5% | outcome [5] | outcome [6] | outcome [7] | outcome [8]
active: growth inhibition [1] 93% | growth inhibition [4] 103%

O=C(Nc1ccc(C(F)(F)F)cc1)c1ccc(S(=O)(=O)NCC2CCCN(CC3CCCCC3)C2)cc1 (stereo not given)
inactive: growth inhibition [1] -6% | inhibition [2] 44% | inhibition [3] -7% | outcome [5] | outcome [6] | outcome [7] | outcome [8]
active: growth inhibition [4] 93%

CCOc1cc(N)c2nc3ccc([N+](=O)[O-])cc3cc2c1
active: growth inhibition [1] 78% | inhibition [2] 73% | growth inhibition [4] 100%
inactive: inhibition [3] 7% | outcome [5] | outcome [6] | outcome [7] | outcome [8]

CN(Cc1ccccc1)C1CCCN(c2cc(NC(=O)c3cccs3)ccn2)C1 (stereo not given)
inactive: inhibition [2] 2% | inhibition [3] -1% | outcome [5] | outcome [6] | outcome [7] | outcome [8]
active: growth inhibition [1] 90% | growth inhibition [4] 88%

Cc1ccc(Nc2nccc(NCC(O)c3ccc(C(F)(F)F)cc3)n2)cc1 (stereo not given)
inactive: inhibition [3] -7% | outcome [5] | outcome [6] | outcome [7] | outcome [8]
active: growth inhibition [1] 100% | inhibition [2] 53% | growth inhibition [4] 100%

CCCCNCC(O)COc1ccccc1-c1ccc(N/N=C/c2cccc3ccccc23)nn1 (stereo not given)
inactive: growth inhibition [1] 8% | inhibition [2] 38% | inhibition [3] -4% | outcome [5] | outcome [6] | outcome [7] | outcome [8]
active: growth inhibition [4] 99%

Cc1ccc(-c2nc(N3CCN(C(=O)c4ccco4)CC3)c3ccccc3n2)cc1
inactive: inhibition [2] -8% | inhibition [3] 3% | outcome [5] | outcome [6] | outcome [7] | outcome [8]
active: growth inhibition [1] 75% | growth inhibition [4] 90%

CN(Cc1ccccc1)C1CCCN(c2cc(NC(=O)c3ccc(F)cc3)ccn2)C1 (stereo not given)
active: growth inhibition [1] 95% | growth inhibition [4] 93%
inactive: inhibition [2] 7% | inhibition [3] 0% | outcome [5] | outcome [6] | outcome [7] | outcome [8]

CCCc1ccc(Nc2nc(C)cc(N(CC)CCCN3CCCCC3)n2)cc1
active: growth inhibition [1] 95% | growth inhibition [4] 101%
inactive: inhibition [2] 48% | inhibition [3] 5% | outcome [5] | outcome [6] | outcome [7] | outcome [8]

COc1ccc(C2CC(=O)C3=C(C2)NC(C)=C(C(=O)OC(C)C)C3c2c(F)cccc2Cl)cc1OC (stereo not given)
active: growth inhibition [1] 81% | growth inhibition [4] 93%
inactive: inhibition [2] 0% | inhibition [3] -1% | outcome [5] | outcome [6] | outcome [7] | outcome [8]

Cc1nc2nc(N)nc(N)c2c(C)c1Cc1cccc(F)c1
inactive: growth inhibition [1] 1% | inhibition [3] -5% | outcome [5] | outcome [6] | outcome [7] | outcome [8]
active: inhibition [2] 65% | growth inhibition [4] 96%

O=C(/C=C/c1ccc(Cl)c(Cl)c1)NC1CCC(CN2CCC(c3nc4ncccc4[nH]3)CC2)CC1 (stereo not given)
active: growth inhibition [4] 101%
inactive: growth inhibition [1] 2% | inhibition [2] 7% | inhibition [3] -1% | outcome [5] | outcome [6] | outcome [7] | outcome [8]

CC(C)CN1CCN(c2nc(C#N)c3c(c2C(=S)NC2CCCCC2)CC(C)(C)OC3)CC1
active: growth inhibition [1] 99% | growth inhibition [4] 101%
inactive: inhibition [2] -4% | inhibition [3] -2% | outcome [5] | outcome [6] | outcome [7] | outcome [8]

Cc1cc(-c2cccc(CNC3CCN(C)CC3)c2)ccc1S(=O)(=O)NCc1ccccc1
inactive: inhibition [3] 4% | outcome [5] | outcome [6] | outcome [7] | outcome [8]
active: growth inhibition [1] 90% | inhibition [2] 53% | growth inhibition [4] 99%

COc1ccc2ccccc2c1CCCCN1CCN(CC(c2ccc(F)cc2)N2CCN(C(C)C)CC2)CC1 (stereo not given)
active: growth inhibition [1] 83% | inhibition [2] 92% | growth inhibition [4] 100%
inactive: inhibition [3] 2% | outcome [5] | outcome [6] | outcome [7] | outcome [8]

O=C(N[C@H]1CCN(Cc2ccc(OCCN3CCCC3)c3ccccc23)C1)c1ccc(Cl)c(Cl)c1
active: growth inhibition [1] 51% | inhibition [2] 90% | growth inhibition [4] 100%
inactive: inhibition [3] -1% | outcome [5] | outcome [6] | outcome [7] | outcome [8]

COc1ccc2c(C)cc(NCCCN(C)C)nc2c1
inactive: growth inhibition [1] 19% | inhibition [2] 10% | inhibition [3] 3% | outcome [5] | outcome [6] | outcome [7] | outcome [8]
active: growth inhibition [4] 95%

COc1ccccc1-c1ccc(C(=O)NCC2CCCN(Cc3cccc(C(F)(F)F)c3)C2)s1 (stereo not given)
inactive: growth inhibition [1] 37% | inhibition [2] 18% | inhibition [3] 3% | outcome [5] | outcome [6] | outcome [7] | outcome [8]
active: growth inhibition [4] 81%

COc1ccc(CCN(C)CCOc2ccc(NC(=O)c3cccc4c(=O)c5cc(SC)ccc5[nH]c34)cc2)cc1OC
active: growth inhibition [1] 82% | inhibition [2] 52% | growth inhibition [4] 97%
inactive: inhibition [3] 0% | outcome [5] | outcome [6] | outcome [7] | outcome [8]

COc1ccc2nc3cc(Cl)ccc3c(Nc3ccc(O)c(CN4CC5CCC(CC5)C4)c3)c2c1
active: growth inhibition [1] 100% | growth inhibition [4] 102%
inactive: inhibition [2] 17% | inhibition [3] 3% | outcome [5] | outcome [6] | outcome [7] | outcome [8]

CN1CCCN(c2ccnc3cc4c(cc23)N(C(=O)c2ccccc2Cl)CC4)CC1
inactive: growth inhibition [1] 30% | inhibition [2] 4% | inhibition [3] 3% | outcome [5] | outcome [6] | outcome [7] | outcome [8]
active: growth inhibition [4] 88%

CC1CC(C)CN(CC(O)CNC(=O)Nc2ccc(Br)cc2)C1 (stereo not given)
active: growth inhibition [4] 94%
inactive: growth inhibition [1] 44% | inhibition [2] 13% | inhibition [3] 5% | outcome [5] | outcome [6] | outcome [7] | outcome [8]

O=C(Nc1ccc(OC2CCN(Cc3ccc(F)cc3)C2)c(Cl)c1)c1ccc(F)cc1 (stereo not given)
active: growth inhibition [1] 94% | growth inhibition [4] 96%
inactive: inhibition [2] 10% | inhibition [3] -3% | outcome [5] | outcome [6] | outcome [7] | outcome [8]

CNCc1cccc2[nH]c(-c3csc(Cc4cc(Cl)ccc4OCC(C)C)n3)nc12
inactive: growth inhibition [1] 33% | inhibition [2] 9% | inhibition [3] -4% | outcome [5] | outcome [6] | outcome [7] | outcome [8]
active: growth inhibition [4] 100%

COc1ccc(CNC2CCN(C)CC2)cc1-c1ccc(S(=O)(=O)NC2CCC2)cc1
active: growth inhibition [1] 76% | inhibition [2] 58% | growth inhibition [4] 98%
inactive: inhibition [3] 1% | outcome [5] | outcome [6] | outcome [7] | outcome [8]

O=C(NCCCCCN1CCCN(C(=O)Nc2ccc(F)c(C(F)(F)F)c2)CC1)[C@@H]1C[C@H]1c1ccc(Cl)c(Cl)c1
active: inhibition [2] 61% | growth inhibition [4] 90%
inactive: growth inhibition [1] 1% | inhibition [3] 2% | outcome [5] | outcome [6] | outcome [7] | outcome [8]

CCc1ccc(CN(Cc2ccc(C)cc2)Cc2ccc(NC(C)=O)cc2)cc1
inactive: inhibition [2] 6% | inhibition [3] -1% | outcome [5] | outcome [6] | outcome [7] | outcome [8]
active: growth inhibition [1] 79% | growth inhibition [4] 89%

CCOC(=O)C1=C(C)N=c2sc(=Cc3cc(Cl)ccc3O)c(=O)n2C1c1ccc(OC)cc1 (stereo not given)
inactive: inhibition [2] -6% | inhibition [3] -3% | outcome [5] | outcome [6] | outcome [7] | outcome [8]
active: growth inhibition [1] 65% | growth inhibition [4] 99%

Cc1cc2c(cc1Cl)N(C(=O)Nc1cc(F)cc(-c3cncnc3)c1)CC2
inactive: inhibition [2] -4% | inhibition [3] -6% | outcome [5] | outcome [6] | outcome [7] | outcome [8]
active: growth inhibition [1] 59% | growth inhibition [4] 96%

NC(=O)c1cnc2cc(-c3ccoc3)ccc2c1Nc1ccc(NC(=O)Nc2ccccc2Cl)cc1
active: growth inhibition [1] 76% | growth inhibition [4] 100%
inactive: inhibition [2] 39% | inhibition [3] -5% | outcome [5] | outcome [6] | outcome [7] | outcome [8]

COc1cc2c(cc1OC)C(C(=O)c1ccccc1)=NCC2
active: growth inhibition [1] 62% | growth inhibition [4] 85%
inactive: inhibition [2] 19% | inhibition [3] 0% | outcome [5] | outcome [6] | outcome [7] | outcome [8]

COc1cc2sc(=NC(=O)c3cccc([N+](=O)[O-])c3)n(C)c2cc1OC
active: growth inhibition [1] 79% | growth inhibition [4] 92%
inactive: inhibition [2] 5% | inhibition [3] -3% | outcome [5] | outcome [6] | outcome [7] | outcome [8]
